Test results published in PubChem BioAssay (NCATS).
Results filed as inconclusive are left out. Calls of active or inactive are those of the source. Calls come from the whole dose curve; as a rule, active = well fitted curve in the direction sought with a large enough effect; inconclusive = small, poorly fitted or top-dose-only effect, or another doubt; inactive = no such curve, though single readings can be large; an effect the other way counts as inactive or inconclusive.

Columns and labels:
[1] = test system: CRL-7250; assay: Cytotoxic Profiling of Annotated Libraries Using Quantitative High-Throughput Screening (AID 1296008); conditions: Five cell lines viability, CellTiter-Glo ATP luminescence, 48-72 h; max response: stronger effect = lower value; note: nearly all actives have a fitted effect of over 60% in size; for max response: % is set by controls: 0 for no effect and ±100 for the full control effect
How it was run: (§1)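 Cytotoxicity was measured as CellTiter-Glo ATP luminescence, read after 10 min at room temperature. Compound treatment of the cells lasted 48 or 72 hr at 37 degrees Celsius in a qHTS format.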

[2] = test system: HEK293; assay: as above; conditions: Five cell lines viability, CellTiter-Glo ATP luminescence, 48-72 h; max response: stronger effect = lower value
How it was run: as §1

[3] = test system: HaCat; assay: as above; conditions: Five cell lines viability, CellTiter-Glo ATP luminescence, 48-72 h; max response: stronger effect = lower value
How it was run: as §1

[4] = test system: KB-3-1; assay: as above; conditions: Five cell lines viability, CellTiter-Glo ATP luminescence, 48-72 h; max response: stronger effect = lower value
How it was run: as §1

[5] = test system: NIH3T3; assay: as above; conditions: Five cell lines viability, CellTiter-Glo ATP luminescence, 48-72 h; max response: stronger effect = lower value
How it was run: as §1

[6] = test system: HACAT; assay: qHTS assay to identify novel small-molecules to repurpose for Merkel cell carcinoma treatment (AID 1296009); conditions: MCC and control cell lines, CellTiter-Glo viability, 72 h; at 44.8 µM (top of the series) unless noted; note: nearly all actives have a fitted effect of over 60% in size
How it was run: (§2)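 Cell viability measured by CellTiter-Glo following 72 hr compound treatment at 37 degree celsius, with NPC and MIPE libraries tested in 8- and 11-point concentration series.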

[7] = test system: NIH3T3; assay: as above; conditions: MCC and control cell lines, CellTiter-Glo viability, 72 h; at 44.8 µM (top of the series) unless noted
How it was run: as §2

[8] = test system: C33A; assay: Primary qHTS to identify gynecologic anti-cancer compounds using libraries of approved drugs and bioactive compounds (AID 1345084); conditions: Gynecologic cancer cell panel viability, ATPlite luminescence, 48 h; series mostly up to 57.5 µM; note: % is set by controls: 0 for no effect and ±100 for the full control effect; nearly all actives have a fitted effect of over 55% in size
How it was run: (§3)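 Luminescence from the ATPlite ATP-monitoring reagent indicates viable cell number; lower signal means cytotoxicity. Cells received compound 16 h after seeding and were exposed for 48 h across five concentrations.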

[9] = test system: CASKI; assay: as above; conditions: Gynecologic cancer cell panel viability, ATPlite luminescence, 48 h; series mostly up to 57.5 µM
How it was run: as §3

[10] = test system: Es-2; assay: as above; conditions: Gynecologic cancer cell panel viability, ATPlite luminescence, 48 h; series mostly up to 57.5 µM
How it was run: as §3

[11] = test system: HeLa; assay: as above; conditions: Gynecologic cancer cell panel viability, ATPlite luminescence, 48 h; series mostly up to 57.5 µM
How it was run: as §3

[12] = test system: Hek293T; assay: as above; conditions: Gynecologic cancer cell panel viability, ATPlite luminescence, 48 h, control line for the selectivity index; series mostly up to 57.5 µM
How it was run: as §3

[13] = test system: JEG-3; assay: as above; conditions: Gynecologic cancer cell panel viability, ATPlite luminescence, 48 h; series mostly up to 57.5 µM
How it was run: as §3

[14] = test system: OV90; assay: as above; conditions: Gynecologic cancer cell panel viability, ATPlite luminescence, 48 h; series mostly up to 57.5 µM
How it was run: as §3

[15] = test system: PA-1; assay: as above; conditions: Gynecologic cancer cell panel viability, ATPlite luminescence, 48 h; series mostly up to 57.5 µM
How it was run: as §3

[16] = test system: CAOV3; assay: as above; conditions: Gynecologic cancer cell panel viability, ATPlite luminescence, 48 h; series mostly up to 57.5 µM
How it was run: as §3

CCN(CCN(C)C)C(=O)CNCc1cc(C(N)=O)ccn1
inactive: outcome [1] | max response [2] 1.94% | outcome [3] | max response [4] 7.84% | outcome [5] | outcome [6] | outcome [7] | Potency [8] | outcome [9] | Potency [10] | Potency [11] | Potency [12] | Potency [13] | Potency [14] | Potency [15]

C=C(C(=O)O)C1CC(OC(=O)CC(C)CC)C2(C)CCCC(=C)C2C1 (stereo unspecified)
inactive: max response [1] 4.7% | max response [2] 4.07% | outcome [3] | max response [4] 2.84% | outcome [5] | outcome [6] | outcome [7] | Potency [8] | outcome [9] | Potency [10] | Potency [11] | Potency [12] | Potency [13] | Potency [14] | Potency [15]

OC[C@H]1O[C@@H](OCCc2ccccc2)[C@H](O[C@@H]2OC[C@@H](O)[C@H](O)[C@H]2O)[C@@H](O)[C@@H]1O
inactive: outcome [1] | max response [2] 4.26% | outcome [3] | max response [4] 9.19% | outcome [5] | outcome [6] inactive [at 17.4 µM] | outcome [7] inactive [at 17.4 µM] | Potency [8] | outcome [9] | Potency [10] | Potency [11] | Potency [12] | Potency [13] | Potency [14] | Potency [15]

CC1(C)CC(NC(=O)C(=O)Nc2ccc(Cl)cc2)CC(C)(C)N1
inactive: max response [1] -5.64% | max response [2] -2.65% | outcome [3] | max response [4] 4.82% | outcome [5] | outcome [6] | outcome [7] | Potency [8] | Potency [16] | outcome [9] | Potency [10] | Potency [11] | Potency [12] | Potency [13] | Potency [14] | Potency [15]

Cc1c(-c2ccc3c(c2)OCO3)oc2ccc(C(O)C(C)O)cc12 (stereo unspecified)
inactive: max response [1] -2.17% | max response [2] -10.1% | outcome [3] | outcome [4] | outcome [5] | outcome [6] | outcome [7] | Potency [8] | Potency [16] | outcome [9] | Potency [10] | Potency [11] | Potency [12] | Potency [13] | Potency [15]

COC(=O)/C=C/c1ccc(O[C@@H]2O[C@H](CO)[C@@H](O)[C@H](O)[C@H]2O)cc1
inactive: max response [1] -1.55% | max response [2] -5.47% | outcome [3] | max response [4] 2.42% | outcome [5] | outcome [6] | outcome [7] | Potency [8] | outcome [9] | Potency [10] | Potency [11] | Potency [12] | Potency [13] | Potency [14] | Potency [15]

CC(=O)c1c(C)cccc1O[C@@H]1O[C@H](CO)[C@@H](O)[C@H](O)[C@H]1O
inactive: max response [1] 1.88% | max response [2] -3.42% | outcome [3] | max response [4] 7.75% | outcome [5] | outcome [6] | outcome [7] | Potency [8] | outcome [9] | Potency [10] | Potency [11] | Potency [12] | Potency [13] | Potency [14] | Potency [15]

CC(=O)OCC1=CCC2C(C)(C)CCCC2(C)C12CCC(C)(CC(=O)O)O2 (stereo unspecified)
inactive: max response [1] -2.76% | max response [2] -0.588% | outcome [3] | max response [4] 5.22% | outcome [5] | outcome [6] | outcome [7] | Potency [8] | Potency [16] | outcome [9] | Potency [10] | Potency [11] | Potency [12] | Potency [14] | Potency [15]

CN[C@H](CNC(=O)N1CCC[C@@H]([C@@H](OCCNC(=O)OC)c2cccc(Cl)c2)C1)C[C@H]1CCCOC1
inactive: max response [1] -5.16% | max response [2] 0.31% | outcome [3] | max response [4] 1.87% | outcome [5] | outcome [6] | outcome [7] | Potency [8] | outcome [9] | Potency [10] | Potency [11] | Potency [12] | Potency [13] | Potency [14] | Potency [15]

COc1cccc(CN(C(=O)CC(C)(C)C)C2CC(C(=O)N3CCNCC3)N(Cc3ccc4c(c3)OCO4)C2)c1 (stereo unspecified)
inactive: max response [1] -4.46% | max response [2] -17.6% | outcome [3] | outcome [4] | outcome [5] | outcome [6] | outcome [7] | Potency [8] | outcome [9] | Potency [10] | Potency [11] | Potency [12] | Potency [13] | Potency [14] | Potency [15]

COc1ccc(C2(O)c3c(ccc4c3OC(C)(CCC=C(C)C)C=C4)NC(=O)C2OC)cc1 (stereo unspecified)
inactive: outcome [1] | max response [2] -6.81% | outcome [3] | max response [4] 5.8% | outcome [5] | outcome [6] inactive [at 17.4 µM] | outcome [7] inactive [at 17.4 µM] | Potency [8] | Potency [16] | Potency [10] | Potency [11] | Potency [12] | Potency [13] | Potency [14] | Potency [15]

Cc1ccccc1-n1nc(-c2c(-c3ccc(F)cc3)nn3c2NC[C@@H](CO)C3)ccc1=O
inactive: max response [1] 1.82% | max response [2] -7.72% | outcome [3] | max response [4] 1.64% | outcome [5] | outcome [6] | outcome [7] | Potency [8] | Potency [16] | outcome [9] | Potency [10] | Potency [12] | Potency [13] | Potency [14] | Potency [15]
